The text below walks through data of PubChem BioAssay AID504467 (National Center for Advancing Translational Sciences (NCATS), 2011).

The whole screen tested about 330,000 compounds, of which about 7,700 (2.3%) were called active. Inconclusive results (about 26%) are left out. The sample as a whole holds a higher share of actives than the screen did. Unmarked numbers belong to inactive results. The call rests on the fitted dose curve; in most records, active means well fitted inhibition curve with a large enough effect; inconclusive means small, poorly fitted or top-dose-only effect, or effect the other way; inactive means flat fitted curve, though single readings scatter.
On the % scale 0 is the no-effect control and ±100 the full control effect; potency means the concentration at half of the fitted maximal effect.

A short description of this assay: qHTS screen for small molecules that inhibit ELG1-dependent DNA repair in human embryonic kidney (HEK293T) cells expressing luciferase-tagged ELG1. Further: nearly all actives have a fitted effect of over 55% in size. The note with it: HEK293T ELG1-luciferase reporter, luminescence, 16 h, DNA damage induced by 5-fluorouridine; series mostly up to 46.1 µM; activity change, negative = inhibition: at the top concentration. The procedure, abridged:
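Reporter activity after DNA damage by 5-fluorouridine is monitored. Compound-treated cells incubate 16 hr at 37 °C, then ONE-Glo is added for 30 min before luminescence reading.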
(Quantitative high-throughput screening tests each substance at several concentrations.)
In the case of `COc1cccc(NC(=O)CN2CCN(CC(=O)Nc3ccccc3Cl)CC2)c1`, the “activity change, negative = inhibition” value was -15.9%.
As to `CCn1c(/C=C/c2ccc([N+](=O)[O-])o2)nc2ccccc2c1=O`, the Potency was 16.4 µM (active).
With `CCc1nnc(NC(=O)CSc2nc3c(c(=O)n2-c2ccccc2OC)SCC3)s1`, the Potency was 20.6 µM (active).
Turning to `CN(CC1CCCO1)S(=O)(=O)c1ccc(C(=O)Nc2ccc([N+](=O)[O-])cc2)cc1` (stereo not given), the Potency was 1.83 µM (active).
Take `C=CCSc1nsc(NC(=O)Nc2cccc(C(C)=O)c2)n1`: the Potency is 7.3 µM (active).
As to `COc1ccc(OC)c(NC(=O)c2sc3nc(C)cc(C)c3c2N)c1`, the “activity change, negative = inhibition” value is 21.9%.
Consider `CCOc1ccccc1NC(=S)NC(=O)CCc1ccccc1`, for which the “activity change, negative = inhibition” value is -23.7%.
The same measure, in the same setting: the same measure for `CCOC(=O)CSc1nc2ccc(C)cc2n2cnnc12`: 6.26%.
As for `COc1ccc(C(C)=O)cc1COc1ccc(Cl)c(C)c1`, the “activity change, negative = inhibition” value was -6.19%.
The same measure, in the same setting: as for `CCOc1ccccc1NC(=O)CCc1nnc2ccc(NCc3ccco3)nn12`, the figure is 4.95%; as for `Cc1nc(Cl)c2oc3ccccc3c2n1`, 2.76%; as for `NC(=O)c1cc(S(=O)(=O)NCCCc2ccco2)cs1`, 0.127%.
On to `C=CCn1c(SCC(=O)Nc2nc3ccccc3s2)nnc1-c1ccccc1O`, for which the “activity change, negative = inhibition” value is -15.9%.
As for `CCS(=O)(=O)Nc1ccc(C2=NN(S(=O)(=O)c3ccc(F)cc3)C(c3ccco3)C2)cc1` (stereo not given), the Potency was 20.6 µM (active).
`COc1cccc(NC(=O)c2cc(S(=O)(=O)N3CCc4ccccc43)cn2C)c1`: the “activity change, negative = inhibition” value is 13.6%.
The same measure, in the same setting: as for `CC(C)(O)C#Cc1ccc(CN2CCC(CO)(CCc3ccccc3)CC2)cc1`, the figure is -8.27%; as for `CN(C(=O)Cn1nnc(-c2ccc(F)cc2)n1)C1CCS(=O)(=O)C1` (stereo not given), -4.84%; as for `COc1ccccc1N1CC(C(=O)Nc2nnc(SCC(=O)NCC3CCCO3)s2)CC1=O` (stereo not given), -13.9%.
The same measure, in the same setting: as for `OC(CNCCc1ccc(Cl)cc1Cl)COc1ccccc1` (stereo not given), the figure is -0.165%; as for `N#Cc1c(NC(=O)CSc2nc3ccccc3c(=O)n2Cc2ccco2)sc2c1CCCC2`, -11.7%; as for `Nc1ncnc2c1ncn2[C@@H]1O[C@H](CNS(=O)(=O)c2ccc(-c3ccno3)s2)[C@@H](O)[C@H]1O`, 12.8%.
As for `CC1Cc2ccccc2N1S(=O)(=O)c1cccc(C(=O)NCC(c2ccco2)N2CCCC2)c1` (stereo not given), the “activity change, negative = inhibition” value was 1.24%.
The same measure, in the same setting: the same measure for `CC1(C)CC(=O)C=C(c2ccc(Cl)c(C(F)(F)F)c2)C1`: 12.4%; for `COCCN(CCOC)S(=O)(=O)NC[C@H]1O[C@@H](n2cnc3c(N)ncnc32)[C@H](O)[C@@H]1O`: -3.78%.
On the same count and under the same terms, as for `C[C@H](CO)N1C[C@H](C)[C@@H](CN(C)Cc2ccc(-c3ccccc3)cc2)Oc2ccc(NC(=O)Cn3cnnn3)cc2C1=O`, the figure is -17.5%.
As to `CCCC(=O)Nc1cccc(NC(=S)NC(=O)C(C)Oc2ccc(Cl)cc2Cl)c1` (stereo not given), the Potency is 20.6 µM (active).
For the compound `Cc1ccnc(N2CCN(C(=O)CSc3nc4ccccc4nc3N3CCCCC3)CC2)c1`, the Potency was 12.6 µM (active).
For `Cc1ccc(-c2cc(C(=O)Nc3nn[nH]n3)c3ccccc3n2)c(C)c1`, the “activity change, negative = inhibition” value was 14.1%.
Still for that read-out and setting: as for `Cc1cc(C)cc(NC(=O)C(c2ccccc2)N2CCN(CC(=O)N3CCCC3)CC2)c1` (stereo not given), the figure is 0.225%; as for `O=C(Nc1ccc(N2CCOCC2)c(Cl)c1)c1ccc(S(=O)(=O)N2CCOCC2)cc1`, -11.2%.
On the same count and under the same terms, as for `Cc1ccccc1-c1n[nH]c(=S)n1C`, the figure is 5.07%; as for `COc1ccc(C)cc1N(C(=O)Cn1nnc(-c2ccc(C)o2)n1)C(C(=O)NC1CCCC1)c1ccncc1` (stereo not given), 0.49%.
On the same count and under the same terms, as for `CC(=O)Nc1cccc(NC(=O)c2ccc3c(c2)CCN3S(C)(=O)=O)c1`, the figure is -20.3%.
Regarding `CCOc1ccc(C(=O)CCC(=O)Nc2ccncc2)cc1`, the “activity change, negative = inhibition” value was -1.92%.
`CCN(CC)S(=O)(=O)c1ccc(N2CCOCC2)c(NC(=O)c2ccc(=O)n(C)n2)c1`: the “activity change, negative = inhibition” value was 9.63%.
`CC(C)c1ccc2oc(=O)cc(CN3CCN(Cc4ccccc4)CC3)c2c1`: the “activity change, negative = inhibition” value was -6.46%.
Regarding `CCN(CC)S(=O)(=O)c1ccc2[nH]cc(C(=O)NCCc3ccccc3)c(=O)c2c1`, the Potency is 5.8 µM (active).
For `CC1CCCCC1NCC(=O)Nc1ccccc1C(=O)Nc1ccccc1` (stereo not given), the “activity change, negative = inhibition” value is -2.06%.
Consider `Cc1ccc(OCC(=O)Nc2ccc(N3CCN(C(=O)c4ccco4)CC3)cc2)c(C)c1`, for which the Potency was 10.3 µM (active).
As to `Cc1cccc(-c2nc(Nc3ccc(O)cc3)c3ccccc3n2)c1`, the Potency was 20.6 µM (active).
For `Cc1ccc(CN2CC(C(=O)NNC(=O)Cn3ccc(C(F)(F)F)n3)CC2=O)cc1` (stereo not given), the “activity change, negative = inhibition” value is -0.475%.
Still for that read-out and setting: as for `CC1CCCCC12NC(=O)N(CC(=O)OCc1c(F)cccc1Cl)C2=O` (stereo not given), the figure is -1.13%; as for `CN(CCNC(=O)c1cc2c(-c3ccccc3F)nn(C)c2s1)C1CCCCC1`, -7.81%; as for `CN(C)CCn1c2c(c(SCC(=O)NCc3ccccc3)nc1=O)CCC2`, 13.9%.
Turning to `Cc1cc(C)n2nc(C(=O)N3CCN(Cc4ccc5c(c4)OCO5)CC3)nc2n1`, the “activity change, negative = inhibition” value is -5.43%.
On the same count and under the same terms, the same measure for `CCCCNc1nc2c(c(=O)[nH]c(=O)n2C)n1CCOc1ccccc1`: -13.5%; for `COc1ccc(NC(=S)NC2CCS(=O)(=O)C2)cc1` (stereo not given): -1.15%.
As for `CC(=O)Nc1cccc(Nc2nc(-c3cccs3)nc3ccccc23)c1`, the Potency is 16.4 µM (active).
As to `O=C(CSc1ccccc1)Nc1cccc(S(=O)(=O)N2CCCCC2)c1`, the “activity change, negative = inhibition” value was 1.06%.
Same read-out and setting: the same measure for `Cc1ccccc1SCC(=O)OCC(=O)N1CC(=O)Nc2ccccc21`: 0%; for `O=C(c1ccccc1)c1ccc(OCC(O)CN2CCCC2)cc1` (stereo not given): -15%.
On the same count and under the same terms, the same measure for `COc1ccc(OC)c(C(=O)CSc2nnc(-c3cccs3)o2)c1`: 25.4%; for `CCc1ccc(NC(=O)Cn2nnc(C(=O)NCc3ccc(OC)cc3)c2N)cc1`: 17.6%.
Regarding `COc1ccc(-c2cc(C(=O)N(C)Cc3ccccc3)c3ccccc3n2)cc1`, the Potency is 23.1 µM (active).
As for `CCOc1ccc(-n2c(SCC(=O)Nc3cc(C(=O)O)ccc3Cl)nc3ccccc3c2=O)cc1`, the “activity change, negative = inhibition” value was 8.71%.
With `COc1ccc(CCNC(=O)CSc2nc3[nH]ncc3c(=O)n2-c2cccc(C(F)(F)F)c2)cc1OC`, the “activity change, negative = inhibition” value was -14.2%.
Still for that read-out and setting: as for `CC(=O)Nc1ccc(Nc2c3ccccc3nc3ccccc23)cc1`, the figure is -3.14%; as for `COc1ccc(NC(=O)CC2SC(N3CCCCC3)=NC2=O)cc1OC` (stereo not given), 27.7%; as for `COc1ccccc1C(=O)NCC(=O)OCC(=O)Nc1nnc(-c2ccccc2)o1`, 18.9%.
Same read-out and setting: the same measure for `Cc1cccc(S(=O)(=O)N2CN(CC3CCCO3)c3nc4ccccc4nc32)c1` (stereo not given): 3.28%; for `Cc1noc(C)c1C(=O)N1CCOCC1`: 9.19%.
With `COc1ccc(NS(=O)(=O)c2cc(NC(=O)C3CCCCC3)ccc2N2CCOCC2)cc1`, the Potency was 20.6 µM (active).
Consider `CC(=O)N1CCOc2ccc(S(=O)(=O)N3CCN(c4cccc(C(F)(F)F)c4)CC3)cc21`, for which the “activity change, negative = inhibition” value is -16.8%.
Same read-out and setting: the same measure for `O=C(Nc1ccccc1F)c1ccc(S(=O)(=O)N2CCCCCC2)cc1`: -0.132%.
`Cn1c(N)c(C(=O)COC(=O)c2cccc(S(=O)(=O)N3CCOCC3)c2)c(=O)n(C)c1=O`: the “activity change, negative = inhibition” value was -10%.
